In PubChem BioAssay AID689 (Sanford-Burnham Center for Chemical Genomics, 2007):
Among all 62,000 compounds or so, about 80 (0.1%) were called active. How the calls were made is not given here. A selection follows. Potency and affinity values are given separately.

Molecular target: Ephrin type-A receptor 4 (Mus musculus) (UniProt Q03137)
Assay: inhibitors of EphA4 binding to KYL peptide, primary screen, biochemical, colorimetric, mouse EphA4 (AID 689)
Settings: EphA4-AP binding to KYL peptide, pNPP A405, at 10 µM, active compounds read high

Sequence of Ephrin type-A receptor 4 (Mus musculus) (Q03137 whole entry, looked up): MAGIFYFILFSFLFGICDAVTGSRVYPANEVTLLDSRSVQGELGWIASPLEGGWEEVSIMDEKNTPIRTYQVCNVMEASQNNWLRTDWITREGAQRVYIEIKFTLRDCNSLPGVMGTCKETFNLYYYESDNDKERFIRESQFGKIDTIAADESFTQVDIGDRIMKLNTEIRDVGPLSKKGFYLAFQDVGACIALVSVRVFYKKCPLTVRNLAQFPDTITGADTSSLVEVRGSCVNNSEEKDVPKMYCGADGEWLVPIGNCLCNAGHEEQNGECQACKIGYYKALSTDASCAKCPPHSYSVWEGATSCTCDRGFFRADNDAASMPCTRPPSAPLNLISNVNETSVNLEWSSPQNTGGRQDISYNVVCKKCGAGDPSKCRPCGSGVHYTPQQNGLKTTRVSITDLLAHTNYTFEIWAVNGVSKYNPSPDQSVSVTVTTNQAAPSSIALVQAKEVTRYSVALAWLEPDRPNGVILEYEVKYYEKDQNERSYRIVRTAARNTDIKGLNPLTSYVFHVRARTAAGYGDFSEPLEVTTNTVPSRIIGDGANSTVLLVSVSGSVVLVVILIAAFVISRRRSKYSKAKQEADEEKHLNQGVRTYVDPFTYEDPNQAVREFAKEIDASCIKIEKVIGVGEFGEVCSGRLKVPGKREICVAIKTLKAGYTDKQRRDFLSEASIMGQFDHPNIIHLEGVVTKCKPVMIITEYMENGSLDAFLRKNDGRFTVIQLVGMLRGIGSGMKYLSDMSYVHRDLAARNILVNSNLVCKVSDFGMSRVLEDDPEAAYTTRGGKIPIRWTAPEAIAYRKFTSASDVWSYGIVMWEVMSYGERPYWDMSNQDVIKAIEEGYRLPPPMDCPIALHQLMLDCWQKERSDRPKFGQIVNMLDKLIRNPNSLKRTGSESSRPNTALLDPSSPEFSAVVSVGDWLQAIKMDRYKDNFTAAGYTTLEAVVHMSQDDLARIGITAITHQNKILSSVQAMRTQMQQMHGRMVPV

inhibition, inactive:
O=c1oc2ccccc2c(O)c1/C=N/c1ccccn1 -4.8%
Oc1c(/C=N/c2ncn[nH]2)ccc2ccccc12 -0.6%
Cc1ccc(CNC(=O)C2CCCCC2C(=O)O)cc1 (centres undefined) -8.9%
COc1cc(C(=O)Nc2c(-c3ccccc3)c3cc(Br)ccc3[nH]c2=O)cc(OC)c1OC -0.5% [this sample at 5 µg/mL]
COc1ccc(OC)c(NC(=O)Cn2c(-c3ccc(Cl)cc3)noc2=O)c1 -3.5%
CCCC(=O)N1CCN(c2ccc(NC(=O)c3ccccc3)cc2)CC1 -0.5%
COc1ccc(NC(=O)CN2C(=O)C(C)Oc3ccccc32)cc1 (centres undefined) -3%
O=CNCCCc1nc2ccccc2n1Cc1ccccc1 7.7%
CCn1c2ccccc2c2nc3cc(S(=O)(=O)N4CCOCC4)ccc3nc21 32.3%
O=[N+]([O-])c1cccc(S(=O)(=O)N2CCOCC2)c1 2.9% [this sample at 5 µg/mL]
O=C(NCc1ccccc1)c1ccc2nccnc2c1 -12.5%
O=C(NC1CCCC1)c1ccc2nc(-c3ccco3)c(-c3ccco3)nc2c1 18.8%
O=C(NCc1ccccc1)c1cccc(NC(=O)c2ccco2)c1 -2.1%
COc1ccc(CCNC(=O)c2ccc3nc(-c4ccco4)c(-c4ccco4)nc3c2)cc1OC 24.1%
CCOC(=O)N1CCC(NC(=O)c2cc(C)c3c(C)nn(-c4ccccc4)c3n2)CC1 -3.2%
COc1c(Cl)cc(C(=O)Nc2cccc3ccccc23)cc1Cl -13.9% [this sample at 5 µg/mL]
CCc1nc(SCc2nc3ccccc3[nH]2)c2oc3ccccc3c2n1 12.7%
Cc1sc(NC(=O)CN(C)C2CCCCC2)nc1-c1ccc2c(c1)CCN2S(=O)(=O)c1ccccc1 -7%
O=C(Cc1ccc(F)cc1)Nc1ccccc1Br -10% [this sample at 5 µg/mL]
CCOC(=O)c1c(C)oc2ccc(OC(=O)c3ccccc3OC)cc12 -1% [this sample at 5 µg/mL]
CCOC(=O)c1cc(OC(=O)c2ccccc2)n(-c2ccccc2)n1 0.3%
Cc1onc(-c2ccccc2Cl)c1C(=O)Nc1ccccc1N1CCOCC1 4%
Cc1nn(-c2ccc(Cl)cc2)c2sc(C(=O)N3CCN(C(=O)c4ccco4)CC3)cc12 -24.1%
CCCCc1nnc(SCc2ccc(OCC)cc2)n1N -2.2%
